Compounds without any hit were thinned out: in the full panel of roughly 83,000, 20% have a hit.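 Treatment: one concentration, 48 hours, 96-well format. Scoring: percent growth, with anything below 10 considered active.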 A number with no mark means an inactive call. Calls of active or inactive are those of the source.
Test system: HL-60(TB) leukemia
Experiment: NCI-60 one-dose screen, 48 h (100 = growth as untreated, 0 = no growth, -100 = all killed)
Conditions: 10 µM unless noted

Row | SMILES | growth
1 | CCN(CC)CCCC(Nc1c2ccc(Cl)cc2nc2ccc(OC)cc12)c1ccc(F)cc1 (stereo not given) | -37.5% (active)
2 | COc1cc2c3c(c1)nc(C)n3CCC2 | 99.7%
3 | O=c1[nH]nc(-c2ccc(Br)cc2)cc1Cc1ccc(O)cc1 | 85.4%
4 | CC(C)(O)CCl | 120%
5 | COc1cc2ncnc(Nc3ccc(S(=O)(=O)Nc4cc(C)on4)cc3)c2cc1OCCCN1CCOCC1 | 101%
6 | CCN(CC)C(=O)C1=C(C)NC(=O)NC1c1ccc2c(c1)OCO2 (stereo not given) | 101%
7 | CC(C)(C)OC(=O)N1Cc2cc3ccccc3nc2C1CO (stereo not given) | 92.8%
8 | COc1ccc(S(=O)(=O)n2ccc(-c3ccc4c(c3)CCC(C)(C)O4)n2)cc1OC | 94.7%
9 | COc1cc(/C=C/c2cc(O)c3cc(C(C)=O)c(=O)oc3c2)cc2c1O[C@]1(C)CC[C@@H](O)C(C)(C)[C@H]1C2 | 4.64% (active)
10 | COc1ccc(-n2c(C(O)c3ccccc3)n[nH]c2=S)cc1 (stereo not given) | 119%
11 | CSCc1ncc(-c2ccc(C(F)(F)F)cc2)c(NC2CCCCCC2)n1 | 20.7% [25 µM]
12 | COC(=O)C1(C)COP(=O)(Nc2ccc(OC)cc2)OC1 (stereo not given) | 94.7%
13 | O=[N+]([O-])c1ccccc1CN1CCCCC1 | 101%
14 | O=C1NC(SCc2ccc(F)cc2)=N/C1=C/c1cccc(OCc2ccc(Cl)cc2)c1 | 61.5%
15 | Cc1cc(C#Cc2ccccc2)ccc1-n1c(/C=C/c2cc(O)ccc2O)nc2ccccc2c1=O | -11.9% (active)
16 | N#Cc1ccc(-c2ccc(COc3ccc(CC4SC(=O)NC4=O)cc3)cc2)cc1 (stereo not given) | 70.5%
17 | CC1CCC(C(C)(C)[N+](C)(C)C)CC1 (stereo not given) | 104%
18 | O=C1/C(=C/c2ccc(OCCCOc3ccc(Cl)cc3)cc2)N=C2SCCCN12 | 93%

Row | SMILES | growth
19 | COc1ccc(C(=O)Nc2cccc(C3CCc4c(cc(OC)c(OC)c4OC)O3)c2)cc1 (stereo not given) | 10.7%
20 | CSc1nn(-c2ccccc2)c2ncnc(Oc3ccc(C)cc3)c12 | 98.3%
21 | COc1cc(/C=N/NC(=O)c2ccc(C)nc2)cc(OC)c1OC | 56%
22 | CC1(C)CC[C@]2(CO)CC[C@]3(C)C(=CC[C@@H]4[C@@]5(C)CCNCC(C)(C)[C@@H]5CC[C@]43C)[C@@H]2C1 | 23.5%
23 | CN1CCN(C(=O)[C@]23CCC(C)(C)C[C@H]2C2=CC[C@@H]4[C@@]5(C)C/C(=C/c6ccncc6)C(=O)C(C)(C)[C@@H]5CC[C@@]4(C)[C@]2(C)CC3)CC1 | -41.7% (active)
24 | CC(C)C[C@H](NC(=O)Cn1ccc2ccccc2c1=O)B(O)O | 27.9%
25 | CCOC(=O)c1cc(C(=O)c2cc(OC)cc(OC)c2)n2nc(C)ccc12 | -16.5% (active)
26 | NC(=O)c1ccc[n+](CC(=O)N2CCN(c3cc4c(cc3F)c(=O)c(C(=O)O)cn4C3CC3)CC2)c1 | 106%
27 | Cn1cc(-c2ccc3ncc(-c4ccc(CC(=O)Nc5cc(C(C)(C)C)no5)cc4)nc3c2)cn1 | 40.4%
28 | C=C1C(=O)O[C@H]2[C@H]1CC/C(COC(=O)OCCCCCOC(=O)OC/C1=C/CC[C@@]3(C)O[C@H]3[C@H]3OC(=O)C(=C)[C@@H]3CC1)=C\CC[C@@]1(C)O[C@@H]21 | -23.1% (active)
29 | C/C(=C(/c1ccc(O)cc1)c1ccc(OCCN2CCCC2)cc1)c1ccccc1 | 45.1%
30 | Cc1cc(N(CCOS(C)(=O)=O)CCOS(C)(=O)=O)ccc1C=Nc1ccc(-c2nc(Cc3ccccc3)sc2C)cc1 | 4.95% (active)
31 | CCc1ccc(NC(=O)N[C@@H](Cc2cc(F)cc(F)c2)C(=O)N[C@@H]2C(=O)N3C[C@H](O)C[C@H]3C(=O)N3CCOC[C@H]3C(=O)N[C@@H](C)C(=O)N3C[C@H](C)C[C@H]3C(=O)O[C@H]2C)cc1 | 23.8%
32 | Cc1ccc(-c2nc3ccccc3c(=O)n2/N=C/c2cccc3ccccc23)cc1 | 85.1%
33 | CC(=O)Nc1cc2c3c(cccc3c1)-c1ccccc1-2 | 0.506% (active)
34 | C=C(C)[C@@H]1CC[C@]2(CNCCO)CC[C@]3(C)[C@H](CC[C@@H]4[C@@]5(C)CCC(N)[C@@](C)(CO)[C@@H]5CC[C@]43C)[C@@H]12 (stereo not given in full) | -63.7% (active)
35 | C=C(C)C(C(=O)OCC)(C(=O)OCC)C(C)C | 118%

— PubChem BioAssay (NCI)
